Shown are actives, neighbours in structure and some others; about 1.1% of the full set was active somewhere.
AI-2 QS modul – Vibrio harveyi AI-2 quorum sensing modulators, primary screen, JMH597 strain, luminescence/OD600 ratio | Vibrio harveyi JMH597 AI-2 luminescence/OD600 ratio, 9 h; active compounds read low; strain lacks LuxN and CqsS sensors; 0 = neutral-control median | actives 0.4% (n = 300,000) | activity change, % at 7.5 µM; in the data active means activity change below about -75%, passing the limit was not always enough;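 further: luminescence divided by OD600 gain over 9 h not by final OD600 alone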
VLA-4 inh – inhibition in human VLA-4 binding assay, primary screen, VLA-4 allosteric modulator project, MLPCN library, flow cytometry, VLA-4 expressing cells | inhibition, % (about 7 µM as worked out from the volumes in the protocol) | actives 0.2% (n = 330,000) | ligand binding flow cytometry | Integrin alpha-4 (Homo sapiens), P13612; in the data active means inhibition above about 50%
DSG3 Ab inh – inhibitors of pemphigus antibody binding to DSG3, primary screen, biochemical, bead-based, flow cytometry, scFv-GFP; Desmoglein-3 (Homo sapiens), P32926; DSG3-coupled beads, scFv-anti-DSG3-GFP binding; active compounds read low; binding (percent of control), % at 10 µM; actives 0.48% (n = 310,000); AID 588358, 2011;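 active means binding more than 3 SD below its plate's average and above zero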;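 further: hits lower antibody fragment binding to DSG3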
NTR1 ag – agonists of human NTR1, primary screen, imaging, U2OS cells, beta-arrestin-GFP, high content; Neurotensin receptor type 1 (Homo sapiens), P30989; NTR1-U2OS beta-arrestin-GFP spot imaging, agonist mode; activation, % at 20 µM; actives 0.17% (n = 330,000); AID 493036, 2011;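 active means activation at or above 40% of the spot to cytoplasm intensity ratio, with at least 20 cells analyzed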;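 further: 0% = DMSO without peptide and 100% = 100 nM NTR1 peptide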
VLA-4 allo CP – retest of VLA-4 allosteric modulators, confirmation, cell-based, cherry-picked plates, U937, HUTS-21 LIBS antibody. shares compounds with VLA-4 inh. U937 cells, HUTS-21 LIBS mAb binding, flow cytometry; LDV ligand present at threefold Kd. inhibition, % at 6.7 µM. actives 2% (n = 1,300). AID 2813, 2010; in the data active means inhibition above about 40%;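 further: 0% = ligand without compound and 100% = no ligand background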
* hit, by the source's call; ? = inconclusive; · = not tested or not shown.

SMILES	AI-2 QS modul	VLA-4 inh	DSG3 Ab inh	NTR1 ag	VLA-4 allo CP
CCCc1nc2ccccc2c(=O)n1/N=C/c1ccccc1O	2	91*	100	2	0
CCOc1cccc(CN(CC)CC2CCCN(CCc3cccc(OC)c3)C2)c1O (stereo unspecified)	21	1	114	0	·
O=C(Nc1ccccc1N1CCCC1)c1ccc([N+](=O)[O-])o1	83	-4	108	5	·
CCc1cccc(CC)c1N1C(=O)c2cc(N3CCOCC3)c([N+](=O)[O-])cc2C1=O	25	-14	106	3	·
O=C(NC(=S)Nc1ccccc1)c1cccs1	3	7	·	2	·
CN(Cc1ccco1)C(=O)c1ccc(CNS(=O)(=O)c2ccc3c(c2)C(C)(C)C(=O)N3C)cc1	24	5	102	4	·
C=CCNC(=O)Cn1c(=O)c2c(ncn2CCC(C)C)n(Cc2ccccc2)c1=O	12	50*	?	0	-1
CCOC(=O)c1c(NC(=O)C2c3ccccc3Oc3ccccc32)sc(C(C)=O)c1C	17	-9	102	1	0
CC1(c2ccc3c(c2)OCO3)NC(=O)N(CC(=O)Nc2ccccc2[N+](=O)[O-])C1=O (stereo unspecified)	·	·	120	0	·
O=C(NC1CCCc2ccccc21)c1cccc(Br)c1 (stereo unspecified)	13	43	96	-2	-18
CC1CC(C)C(=O)C(C(CC2CC(=O)NC(=O)C2)OC(=O)CC(=O)c2ccccc2)C1 (stereo unspecified)	·	·	94	·	·
CS(=O)(=O)N(CC(=O)N1CCCC1)C1CCCCC1	·	·	99	·	·
CC(C)(C)NC(=O)C(c1ccc(-c2ccccc2)cc1)N(C[C@H]1CC[C@@H]([C@@H]2CC[C@H](CO)O2)O1)C(=O)c1ccc(C(C)(C)C)cc1 (stereo partly specified)	·	·	98	16	·
COc1ccc(NC(=S)N2CCCC(c3nc4ccc(C)cc4[nH]3)C2)c(OC)c1 (stereo unspecified)	20	54*	97	4	15
CCN1CCC(Nc2ccnc3cc(Cl)ccc23)CC1	27	48	102	1	-5
O=C(COc1ccc(-c2ccccc2)cc1)NNC(=O)Nc1ccc(F)cc1F	38	-3	99	-1	·
O=C(COC(=O)c1ccccc1Br)NCC1CCCCC1	·	1	·	5	-22
COc1cc(SC)ccc1C(=O)Nc1ccc(OCC(=O)N2CCOCC2)cc1	23	·	118	1	·
O=c1c(O)c(-c2cc(O)c(O)c(O)c2)oc2cc(O)cc(O)c12	·	56*	100	2	5
Cc1cc(Cl)c(S(=O)(=O)N2CCCC2)cc1OCC(=O)NC1CCCCC1	-4	68*	103	0	6
COc1cccc2cc(C(N)=O)oc12	31	51*	105	1	-4
O=C(c1cc(Br)ccc1Cl)N1CCN(c2ccc(N3CCOCC3)nn2)CC1	12	51*	111	1	3
CC1C(=O)N(Cc2cn(CCC3OCCCO3)nn2)CCS(=O)(=O)N1Cc1ccc(-c2cccc(CO)c2)cc1 (stereo unspecified)	·	·	97	·	·
COCC(=O)Nc1cc(C)c2c(=O)oc3ccccc3c2n1	12	-10	100	-2	·
ONc1cccnc1-n1nc(C(F)(F)F)cc1C(F)(F)F	25	2	·	1	·
SMILES	AI-2 QS modul	VLA-4 inh	DSG3 Ab inh	NTR1 ag	VLA-4 allo CP
N#CCC(=O)Nc1ccc(C(=O)OCC(=O)N2CCN(C(=O)c3ccco3)CC2)cc1	·	5	114	-1	·
C[C@]12C=CC(=O)C=C1CC[C@@H]1[C@@H]2[C@@H](O)C[C@@]2(C)[C@H]1CC[C@]2(O)C(=O)CO	0	59*	102	-1	2
Cc1ccc(-c2nn(-c3ccccc3)cc2C(=O)Nc2cccc(S(=O)(=O)NC3=NCCC3)c2)cc1	·	·	97	·	·
Cc1ccc(S(=O)(=O)N2[C@@H](c3cccc(C)c3)C(C(=O)O)=C[C@H]2C(C)(C)C)cc1	·	-13	107	-1	3
CCOC(=O)c1c(NC(=O)COC(=O)CNC(=O)c2ccc(Cl)cc2Cl)sc(C(=O)N(C)C)c1C	9	52*	115	1	1
CCc1cccc2c(C(=O)CN3C(=O)N(C)C4(CCCCC4)C3=O)c[nH]c12	·	-9	108	2	·
CC1=C(C(=O)N(C(C)C)C(C)C)CC(CC(=O)NCc2cccs2)C(=O)N1Cc1ccccc1 (stereo unspecified)	·	·	98	·	·
Nc1ncnc2nc(SCCOc3ccc(Cl)cc3)[nH]c12	-12	44	·	-2	-1
O=C(Nc1nc(-c2nc3ccccc3s2)cs1)c1ccco1	14	78*	101	-1	3
CCN(CC)C(=O)c1[nH]cnc1C(=O)NC1CCN(C(=O)OC(C)(C)C)CC1	·	0	108	-1	·
CCN1C(=O)C(CC(=O)Nc2ccc(F)cc2)N(Cc2ccco2)C1=S (stereo unspecified)	11	-1	78	0	·
CCCOc1ncnc2c1[nH]c1ccccc12	6	2	101	0	·
COc1ccc([C@@H]2C[C@H]3[C@@H](CN2S(=O)(=O)c2ccccc2)C(=O)C[C@@H](c2ccccc2)N3S(=O)(=O)c2ccc(C)cc2)cc1	·	·	104	·	·
CC1Cc2ccccc2N1Cc1ccc([N+](=O)[O-])cc1 (stereo unspecified)	13	3	·	0	·
CCCN(C(=O)C(=O)Nc1ccc2nc3n(c(=O)c2c1)CCCCC3)c1ccc(OCC)cc1	30	-5	85	0	·
Cc1cc(=O)n2nc(N3CCCC(C(=O)NCCCN4C(C)CCCC4C)C3)sc2n1 (stereo unspecified)	·	·	107	·	·
COc1ccc(CCNC(=O)Cn2c(=O)oc3ccccc32)cc1OC	8	0	101	0	-12
O=c1[nH]c(/C=C/c2cccc([N+](=O)[O-])c2)c([N+](=O)[O-])c(=O)[nH]1	13	8	95	0	·
Cc1cc(=O)oc2c3c(cc(OCC(=O)NCC4CCC(C(=O)O)CC4)c12)OC(C)(C)CC3 (stereo unspecified)	2	-3	91	0	·
Cc1ccc(S(=O)(=O)N2C[C@H]3N(C(=O)OC(C)C)N(C(=O)OC(C)C)C[C@H](OC(=O)Nc4cccs4)[C@@]3(O)C2)cc1	·	·	104	·	·
COc1ccccc1NS(=O)(=O)c1ccc(C(=O)NCC(c2ccco2)N2CCCCC2)cc1 (stereo unspecified)	·	·	128	·	·
Cc1nc2n[nH]c(N)c2nc1C	·	·	103	·	·
O=C(O)c1ccc(Nc2cc(Cl)c3nonc3c2[N+](=O)[O-])cc1	-3	12	114	1	·
COc1ccc2oc(C(=O)N(C)CCOc3ccccc3)c(C)c2c1	16	10	98	0	·
N#C/C(=C\c1cc(O)c(O)c(O)c1)C(N)=O	13	4	121	0	2
COc1ccccc1C(=O)NCCC(=O)N(C)CC(=O)Nc1ccc(N2CCOCC2)cc1	8	32	107	0	·
CC(C)[C@H](NC(=O)N1c2ccccc2NC(=O)[C@@H]1C(C)C)C(=O)N[C@@H](Cc1ccccc1)C(=O)O	25	64*	105	-2	10
CCOc1ccc(C(=O)c2cc([N+](=O)[O-])ccc2N2CCOCC2)cc1	26	51*	·	·	49*

Bioassay records (PubChem)
